# ChEMBL document CHEMBL3988442, “University of Dundee, Small-Polar-MMV Screening Library” (2021)
# About 1,000 (1.4%) of roughly 69,000 compounds showed an effect of 50% or more. This is one part of a sample in which strong results are shown more often than they occur.
# Tested on: Leishmania donovani
# Assay: Leishmania intramacrophage assay
# Type: functional, organism-based
# Set-up: scale not given: in the data most compounds retested in dose-response had high values
smiles,measurement,setting,value
O=C(Cn1c(=O)nc2n1C(=O)N(c1ccccc1)C2)NC1CCCCC1,Percent Effect,"30.3 µM, […]",-29.26%
COc1ccccc1CN1C(=O)O[C@@H]2CN(Cc3cccc(C)n3)C[C@@H]21,Percent Effect,"30.3 µM, […]",-18.87%
CC(C)c1nnc2n1CC(CNCc1nc3ccccc3s1)CC2 (stereo unspecified),Percent Effect,"30.3 µM, […]",-6.919%
O=C(Nc1c(N2CCCC2)cccc1N1CCCC1)c1ccccn1,Percent Effect,"30.3 µM, […]",56.83%
O=C(Nc1c(N2CCCC2)cccc1N1CCCC1)c1cnccn1,Percent Effect,"30.3 µM, […]",2.563%
O=C(Nc1c(N2CCCC2)cccc1N1CCCC1)c1cnsn1,Percent Effect,"30.3 µM, […]",-91.54%
N#Cc1ccccc1CN1C[C@@H]2CC[C@H](C1)N(CC1CC1)C2=O,Percent Effect,"30 µM, 30.03 µM",6.562%
COc1ccc(CNC(=O)CCc2c(C)noc2C)cc1F,Percent Effect,"30.3 µM, […]",14.24%
c1ccc(Cc2nc(CNC3CCC4(CCNCC4)CC3)no2)cc1,Percent Effect,"30.3 µM, […]",-22.96%
CCOC(=O)N1CCN(C(=O)C2CC(=O)N(c3ccccc3Br)C2)CC1 (stereo unspecified),Percent Effect,"30.3 µM, […]",15.14%
Cc1ccccc1NCc1nc2n(n1)CCCCC2,Percent Effect,"30.3 µM, […]",-2.813%
Cc1ccc(Cl)cc1NCc1nc2n(n1)CCCCC2,Percent Effect,"30.3 µM, […]",5.268%
Cc1c(Cl)cccc1NCc1nc2n(n1)CCCCC2,Percent Effect,"30.3 µM, […]",55.49%
Cl.Cl.O=C(NCc1cncc2c1CCN(Cc1cccc(F)c1)C2)C1CC1,Percent Effect,"30 µM, 30.03 µM",-3.8%
CC(NC(=O)NCCn1ccnc1)c1nncn1C (stereo unspecified),Percent Effect,"30.3 µM, […]",-59.34%
CCc1nc(NC(=O)NCCc2scnc2C)nn1C,Percent Effect,"30.3 µM, […]",-19.54%
CCCC1CCCN(Cc2csc(-c3cnn(C)c3)n2)CC1 (stereo unspecified),Percent Effect,"30 µM, 30.03 µM",-20.44%
CCCC1CCCN(Cc2csc(-c3ncccn3)n2)CC1 (stereo unspecified),Percent Effect,30 µM,77.24%
CC1CCCN(Cc2csc(-c3ncccn3)n2)CC1 (stereo unspecified),Percent Effect,"30 µM, 30.03 µM",43.73%
O=C1NC(c2cccnc2)=NC12CCN(CCCc1ccccc1)CC2,Percent Effect,"30.3 µM, […]",-4.495%
CC(CN1CCC2(CC1)N=C(c1cccnc1)NC2=O)c1ccccc1 (stereo unspecified),Percent Effect,"30.3 µM, […]",100.2%
CC1=NC2(CCN(CC(C)c3ccccc3)CC2)C(=O)N1 (stereo unspecified),Percent Effect,"30.3 µM, […]",10.6%
Cc1nc(CN2CCCC(CCc3ccc(F)cc3F)C2)c[nH]1 (stereo unspecified),Percent Effect,"30 µM, 30.03 µM",30.76%
Cc1nc(CN2CCCC(CCc3c(F)cccc3F)C2)c[nH]1 (stereo unspecified),Percent Effect,"30 µM, 30.03 µM",47.92%
Cc1nc(CN2CCCC(CCc3ccc(F)c(F)c3)C2)c[nH]1 (stereo unspecified),Percent Effect,"30.3 µM, […]",65.39%
COCC1CN(C(=O)Nc2cc(-n3cccc3)ccc2F)CCO1 (stereo unspecified),Percent Effect,"30.3 µM, […]",7.734%
CNC(=O)CN1CCOC(c2cccc(N)n2)C1 (stereo unspecified),Percent Effect,"30.3 µM, […]",18.21%
CN(Cc1nnc(C2CC2)n1C)C1CCN(Cc2nccn2C)C1 (stereo unspecified),Percent Effect,30 µM,20.02%
O=C(NCCc1nncn1C1CC1)C1(Cc2ccccc2)CCC1,Percent Effect,"30.3 µM, […]",8.956%
CN(C)CCN(Cc1ccccn1)Cc1ccnn1C1CCCCO1.O=C(O)CC(O)(CC(=O)O)C(=O)O (stereo unspecified),Percent Effect,"30.3 µM, […]",29.57%
Cc1sc2nc(CCN)nc(N(CCN(C)C)CC3CCCO3)c2c1C (stereo unspecified),Percent Effect,"30.3 µM, […]",38.72%
CC(=O)N1CCc2c(nc(N(C)C)nc2N(C)CCCC2CCCO2)C1 (stereo unspecified),Percent Effect,"30.3 µM, […]",-1.539%
COCCN(CC1CC1)c1nc(CCN)nc2sc(C)c(C)c12,Percent Effect,"30.3 µM, […]",77.93%
CCCSc1nn(CCN(C)C)c2nc3sc(C)c(CC)c3c(=O)n12,Percent Effect,"30.3 µM, […]",45.45%
CCN(CCN(C)C)c1nc(CCN)nc2sc(C)c(C)c12,Percent Effect,"30.3 µM, […]",54.95%
Cc1sc2nc(CCN)nc(N(C)CCCC3CCCO3)c2c1C (stereo unspecified),Percent Effect,"30.3 µM, […]",63.54%
Cc1nn(C2CCS(=O)(=O)C2)c(O)c1Cc1ccccc1 (stereo unspecified),Percent Effect,"30.3 µM, […]",20.59%
Cc1csc(CN(CC2CCCO2)C(=O)c2ccc(C)nc2C)n1 (stereo unspecified),Percent Effect,"30.3 µM, […]",-39.1%
Cc1cc(=O)n(C)cc1NC(=O)Cc1cccc(Cl)c1,Percent Effect,"30.3 µM, […]",-5.155%
CCOCC1CN(CC2CC2)Cc2nn(CC3CC3)cc21.O=C(O)C(F)(F)F (stereo unspecified),Percent Effect,"30.3 µM, […]",-3.875%
CNC(=O)c1ccc(C2CN(C(=O)c3cnn(C)c3)CCO2)nc1 (stereo unspecified),Percent Effect,"30.3 µM, […]",4.595%
CN(C)CCO[C@@H]1CC[C@H]2[C@H]1OCCN2C(=O)COc1ccccc1.O=C(O)C(F)(F)F,Percent Effect,"30 µM, 30.03 µM",28.35%
NS(=O)(=O)c1ccc(N2CCN(CCCc3cn[nH]c3)CC2)cc1,Percent Effect,"30.3 µM, […]",-5.312%
COc1ccc(S(=O)(=O)N2CCC[C@@H]3CN(C(=O)C4CC4)C[C@@H]32)cc1F,Percent Effect,"30.3 µM, […]",-21.4%
COc1cc(C(C)=O)ccc1OCCNCc1ccco1.Cl,Percent Effect,"30.3 µM, […]",31.62%
COc1cc(CNCc2ccco2)ccc1OCCO.Cl,Percent Effect,"30.3 µM, […]",36%
CCCc1ccc(OCCNCc2ccco2)c(OC)c1.Cl,Percent Effect,"30.3 µM, […]",65.86%
Cc1noc(CN(Cc2cccc(C#N)c2)Cc2ccco2)n1,Percent Effect,"30.3 µM, […]",-9.737%
O=C(c1cnccn1)N1CCN2C[C@H](OCC3CC3)C[C@H]2C1,Percent Effect,"30.3 µM, […]",-6.525%
Cc1cc(Cc2ccccc2C)cc(C2CCCNC2)n1 (stereo unspecified),Percent Effect,"30.3 µM, […]",39.73%
Cc1cc(Cc2cccc(C(F)(F)F)c2)cc(C2CCCNC2)n1 (stereo unspecified),Percent Effect,"30.3 µM, […]",91.42%
